From PubChem BioAssay (Tox21)
Results filed as inconclusive are left out. The source made the active and inactive calls. Unless noted, calls come from the whole dose curve; as a rule, active = well fitted curve in the direction sought with a large enough effect in the repeat runs; inconclusive = weak or mixed curves; inactive = no such curve, though single readings can be large; an effect the other way counts as inactive or inconclusive.

Tests used:
[1] = A CellTox Green Cytotoxicity Assay to monitor cytotoxicity in HepG2 cells - 32 hour (AID 1224883); note: nearly all actives have a fitted effect of over 50% in size; note: potency is the fitted concentration of half-maximal effect
Summary of the method: (§1)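 Measurements at 0, 8, 16, 24, 32 and 40 h of treatment captured CellTox Green fluorescence in HepG2 cells that had been co-plated with reagent and preincubated 5 h at 37 C/5% CO2.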

[2] = A CellTox Green Cytotoxicity Assay to monitor cytotoxicity in HEK293 cells - 8 hour (AID 1224884); note: nearly all actives have a fitted effect of over 35% in size; note: potency is the fitted concentration of half-maximal effect
Summary of the method: (§2)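 Tox21 screen in HEK293: membrane-impermeant cyanine dye fluoresces on binding dead-cell DNA; compound pinned 5 h post-seeding, plates held at 37 C, signal read repeatedly through 40 h.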

[3] = qHTS RealTime-Glo MT Cell Viability Assay in HepG2 cells - 16 hour (AID 1224885); note: nearly all actives have a fitted effect of over 50% in size; note: potency is the fitted concentration of half-maximal effect
Summary of the method: (§3)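 HepG2 cells (600/well) were dispensed with RealTime-Glo reagents, incubated 5 h at 37 °C, then treated with compounds in DMSO for up to 40 h. Nonlytic NanoLuc luminescence reflecting viable cells was read at each stated time point.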

[4] = qHTS RealTime-Glo MT Cell Viability Assay in HEK293 cells - 24 hour (AID 1224886); note: nearly all actives have a fitted effect of over 50% in size; note: potency is the fitted concentration of half-maximal effect
Summary of the method: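 HEK293 cells seeded with NanoLuc/prosubstrate reagent, rested 5 h at 37 C, then dosed and kept at 37 C up to 40 h. Nonlytic real-time luminescence from viable cells read at 0, 8, 16, 24, 32 and 40 h.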

[5] = qHTS RealTime-Glo MT Cell Viability Assay in HEK293 cells - 8 hour (AID 1224887); note: nearly all actives have a fitted effect of over 50% in size; note: potency is the fitted concentration of half-maximal effect
Summary of the method: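 HEK293 + NanoLuc + prosubstrate, 600 cells/well; 5 h, 37 C/5% CO2; compound 23 nL in DMSO by pintool; 37 C; luminescence read at 0, 8, 16, 24, 32 and 40 h time points.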

[6] = A CellTox Green Cytotoxicity Assay to monitor cytotoxicity in HEK293 cells - 16 hour (AID 1224888); note: nearly all actives have a fitted effect of over 35% in size; note: potency is the fitted concentration of half-maximal effect
Summary of the method: as §2

[7] = qHTS RealTime-Glo MT Cell Viability Assay in HepG2 cells - 0 hour (AID 1224889); note: nearly all actives have a fitted effect of over 50% in size; note: potency is the fitted concentration of half-maximal effect
Summary of the method: as §3

[8] = A CellTox Green Cytotoxicity Assay to monitor cytotoxicity in HepG2 cells - 8 hour (AID 1224890); note: nearly all actives have a fitted effect of over 45% in size; note: potency is the fitted concentration of half-maximal effect
Summary of the method: as §1

[9] = qHTS assay to identify small molecule antagonists of the androgen receptor (AR) signaling pathway using the MDA cell line in the presence of 0.5 nM R1881 - cell viability counter screen (AID 1259242); note: nearly all actives have a fitted effect of over 45% in size; note: potency is the fitted concentration of half-maximal effect
Summary of the method: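 Concentration-response screen of compounds for toxicity in MDA-kb2 reporter cells: 16 hr at 37C with 0.5 nM R1881, endpoint live-cell protease fluorescence measured in the reporter wells.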

[10] = qHTS assay to identify small molecule HDAC inhibitors (AID 1259364); note: potency is the fitted concentration of half-maximal effect;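 note: wild-type HCT-116 cells with endogenous class I/II HDAC activity; nearly all actives have a fitted effect of over 45% in size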
Summary of the method: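 Screening used wild-type human colon HCT-116 cells incubated overnight, dosed with compounds for 2 hours, and assayed with a homogeneous luminogenic HDAC I/II reagent for 30 minutes at room temperature.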

[11] = qHTS assay to identify small molecule agonists of the sonic hedgehog signaling (Shh) pathway - cell viability counter screen (AID 1259366); note: nearly all actives have a fitted effect of over 50% in size; note: potency is the fitted concentration of half-maximal effect
Summary of the method: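 Compounds in DMSO were pin-transferred onto 3T3 Gli1-Luc cells that had settled 4hr; plates then stood 24hr at 37C and 5% CO2. One hour before the end, CellTiter-Fluor was added and fluorescence recorded.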

[12] = qHTS assay to identify small molecule antagonists of the sonic hedgehog signaling (Shh) pathway - cell viability counter screen (AID 1259367); note: nearly all actives have a fitted effect of over 55% in size; note: potency is the fitted concentration of half-maximal effect
Summary of the method: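 Conditioned medium drove Shh signaling in 3T3 Gli1-Luc cells exposed to compounds at 37C and 5% CO2. Viability was determined from CellTiter-Fluor fluorescence, with reagent incubated 1 hr after 23 hr of treatment.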

[13] = qHTS assay to identify small molecule agonists of the sonic hedgehog signaling (Shh) pathway (AID 1259368; calls by dose curve;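 note: NIH/3T3-derived 3T3Gli1-Luc cells carrying a stable Gli1-driven firefly luciferase reporter; series mostly up to about 92 µM; nearly all actives have a fitted effect of over 15% in size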)
Summary of the method: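 Hedgehog pathway agonism scored by increased firefly luciferase luminescence in 3T3Gli1-Luc cells treated 24 hr at 37 C; detection used a 30 min room-temperature reagent incubation.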

[14] = qHTS assay to identify small molecule antagonists of the sonic hedgehog signaling (Shh) pathway (AID 1259369; calls by dose curve; note: nearly all actives have a fitted effect of over 45% in size; note: potency is the fitted concentration of half-maximal effect)
Summary of the method: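 NIH/3T3 stable Gli1-Luc clone, 2,000 cells/well, 4hr settle; cpd + conditioned medium 24hr; Luc reagent 30min RT; luminescence.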

[15] = target: Estrogen receptor beta (Homo sapiens) (UniProt Q92731); assay: qHTS assay to identify small molecule agonists of the estrogen receptor beta (ER-beta) signaling pathway (AID 1259377; active = well fitted activation curve with a large enough effect in the signal ratio in the repeat runs, not every such curve was filed as active; the % refers to the signal ratio)
Estrogen receptor beta (Homo sapiens), sequence (Q92731 whole entry, looked up): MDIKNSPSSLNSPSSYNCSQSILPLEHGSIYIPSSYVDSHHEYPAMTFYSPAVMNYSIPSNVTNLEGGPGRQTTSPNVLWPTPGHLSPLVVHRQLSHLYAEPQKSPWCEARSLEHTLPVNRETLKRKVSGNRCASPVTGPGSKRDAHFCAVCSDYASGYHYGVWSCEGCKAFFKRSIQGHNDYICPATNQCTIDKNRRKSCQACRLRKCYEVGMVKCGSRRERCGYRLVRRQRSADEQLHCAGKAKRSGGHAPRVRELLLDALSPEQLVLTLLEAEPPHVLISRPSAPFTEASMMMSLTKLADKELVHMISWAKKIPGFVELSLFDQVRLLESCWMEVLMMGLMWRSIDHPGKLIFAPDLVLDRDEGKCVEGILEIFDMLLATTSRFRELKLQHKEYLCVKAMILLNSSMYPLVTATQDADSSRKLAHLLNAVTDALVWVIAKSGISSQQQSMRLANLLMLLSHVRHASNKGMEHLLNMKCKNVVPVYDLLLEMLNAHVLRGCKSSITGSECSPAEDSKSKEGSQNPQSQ
Summary of the method: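 qHTS in ER-beta-UAS-bla HEK293T cells: 6 hr settling, then 16 hr compound at 37C, then LiveBLAzer substrate 2 h at RT before fluorescence reading.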

[16] = qHTS assay to identify small molecule antagonists of the estrogen receptor alpha (ER-alpha) signaling pathway using the BG1 cell line in the presence of 0.1 nM 17-beta-estradiol - cell viability counter screen (AID 1259241); note: nearly all actives have a fitted effect of over 40% in size; note: potency is the fitted concentration of half-maximal effect
Summary of the method: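 Following 5 days in phenol red-free medium with charcoal-stripped serum, VM7Luc4E2 cells received test compounds alongside 0.1 nM 17beta-estradiol (final) at 37C for 22 hr. Live cells were then quantified via protease-substrate fluorescence.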

[17] = target: Estrogen receptor (Homo sapiens) (UniProt P03372); assay: qHTS assay to identify small molecule antagonists of the estrogen receptor alpha (ER-alpha) signaling pathway using the BG1 cell line in the presence of 0.1 nM 17-beta-estradiol (AID 1259244); note: nearly all actives have a fitted effect of over 50% in size; note: potency is the fitted concentration of half-maximal effect
Estrogen receptor (Homo sapiens), sequence (P03372 whole entry, looked up): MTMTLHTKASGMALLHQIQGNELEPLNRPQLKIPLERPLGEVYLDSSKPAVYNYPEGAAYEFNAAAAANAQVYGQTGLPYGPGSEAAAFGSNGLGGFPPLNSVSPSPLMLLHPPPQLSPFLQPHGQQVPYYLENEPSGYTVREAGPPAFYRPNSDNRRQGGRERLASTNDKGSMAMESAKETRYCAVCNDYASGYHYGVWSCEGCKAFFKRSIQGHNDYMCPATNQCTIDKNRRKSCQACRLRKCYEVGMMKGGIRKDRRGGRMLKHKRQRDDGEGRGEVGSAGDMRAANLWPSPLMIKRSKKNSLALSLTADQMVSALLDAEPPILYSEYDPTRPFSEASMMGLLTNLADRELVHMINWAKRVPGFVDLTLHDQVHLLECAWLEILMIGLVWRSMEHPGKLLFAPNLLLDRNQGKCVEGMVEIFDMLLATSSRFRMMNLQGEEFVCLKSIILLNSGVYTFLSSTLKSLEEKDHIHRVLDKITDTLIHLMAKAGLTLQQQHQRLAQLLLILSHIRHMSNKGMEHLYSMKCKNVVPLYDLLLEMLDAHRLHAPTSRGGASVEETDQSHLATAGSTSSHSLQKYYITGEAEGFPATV
Summary of the method: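 Compounds were tested against 0.1 nM (final) 17beta-estradiol in VM7Luc4E2 cells, which express full-length ER-alpha and an ERE-luciferase reporter; luminescence was recorded following 22 h exposure.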

[18] = qHTS assay to identify small molecule HDAC inhibitors - cell viability counter screen (AID 1259365); note: nearly all actives have a fitted effect of over 50% in size; note: potency is the fitted concentration of half-maximal effect
Summary of the method: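 HCT-116 wild-type, overnight attachment; 2hr drug exposure, 37C; CellTiter-Glo luminescent ATP readout after 30min RT.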

[19] = qHTS assay to identify small molecule phospholipidosis (PLD) inducers (AID 1259344; active = well fitted curve in the direction sought with a large enough effect; an effect the other way counts as inactive or inconclusive)
Summary of the method: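 After 4 h attachment on collagen I, HepG2 cells were dosed with compound alongside LipidTOX Red, kept 24 h at 37 C, fixed, and imaged for lamellar phospholipid pits.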

[20] = target: Androgen receptor (Homo sapiens) (UniProt P10275); assay: qHTS assay to identify small molecule antagonists of the androgen receptor (AR) signaling pathway using the MDA cell line in the presence of 0.5 nM R1881 (AID 1259243); note: nearly all actives have a fitted effect of over 50% in size; note: potency is the fitted concentration of half-maximal effect
Androgen receptor (Homo sapiens), sequence (P10275 whole entry, looked up): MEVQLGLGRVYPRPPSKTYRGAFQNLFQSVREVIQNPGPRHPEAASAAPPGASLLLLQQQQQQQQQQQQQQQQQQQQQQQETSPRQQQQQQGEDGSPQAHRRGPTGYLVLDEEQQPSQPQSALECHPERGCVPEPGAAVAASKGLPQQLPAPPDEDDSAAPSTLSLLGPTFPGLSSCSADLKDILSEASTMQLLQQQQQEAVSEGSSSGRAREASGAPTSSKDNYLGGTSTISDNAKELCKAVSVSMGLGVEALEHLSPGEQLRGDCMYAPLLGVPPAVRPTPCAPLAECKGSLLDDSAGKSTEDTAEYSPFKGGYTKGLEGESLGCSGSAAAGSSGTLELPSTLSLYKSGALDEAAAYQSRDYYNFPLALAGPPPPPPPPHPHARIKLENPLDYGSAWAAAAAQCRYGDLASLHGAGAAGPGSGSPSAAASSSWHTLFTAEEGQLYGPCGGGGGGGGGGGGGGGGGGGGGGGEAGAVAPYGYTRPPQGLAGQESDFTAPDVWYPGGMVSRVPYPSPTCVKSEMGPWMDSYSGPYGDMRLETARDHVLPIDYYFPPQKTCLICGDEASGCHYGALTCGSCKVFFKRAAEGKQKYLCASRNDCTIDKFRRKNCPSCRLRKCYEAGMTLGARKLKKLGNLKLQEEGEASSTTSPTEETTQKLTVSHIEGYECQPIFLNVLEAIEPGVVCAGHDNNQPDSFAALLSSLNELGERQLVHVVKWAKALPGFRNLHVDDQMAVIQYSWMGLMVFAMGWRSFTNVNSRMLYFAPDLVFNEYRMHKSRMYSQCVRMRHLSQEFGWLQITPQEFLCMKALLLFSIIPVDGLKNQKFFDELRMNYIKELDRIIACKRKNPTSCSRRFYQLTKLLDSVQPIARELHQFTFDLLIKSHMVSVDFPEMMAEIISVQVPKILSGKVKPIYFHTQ
Summary of the method: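 With R1881 held at 0.5 nM (final), compound effects on MMTV-luciferase expression in MDA-kb2 cells were scored by luminescence after a 16 hr, 37C incubation.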

Measured: Potency

ClC(Cl)=C(Cl)Cl
inactive: [1] | [2] | [3] | [4] | [5] | [6] | [7] | [8] | [9] | [10] | [11] | [12] | [13] | [14] | [15]

Cc1cc(Cl)ccc1O[C@H](C)C(=O)O
inactive: [1] | [2] | [3] | [4] | [5] | [6] | [8] | [16] | [9] | [17] | [10] | [18] | [11] | [12] | [13] | [14]

FC(F)(F)c1cccc(C2=CCN(CCc3ccc4ccccc4c3)CC2)c1
inactive: [1] | [2] | [3] | [4] | [5] | [6] | [8] | [16] | [9] | [19] | [10] | [18] | [11] | [12] | [13] | [14]

ClC1=C(Cl)[C@]2(Cl)[C@@H]3[C@@H]4C[C@@H]([C@H]5O[C@@H]45)[C@@H]3[C@@]1(Cl)C2(Cl)Cl
active: [1] 54.9 µM | [2] 27.5 µM | [3] 43.6 µM | [4] 21.9 µM | [5] 38.9 µM | [6] 49 µM | [8] 49 µM | [17] 68.6 µM | [14] 21.7 µM
inactive: [7] | [19] | [10] | [18] | [13]

c1ccc(OCC2CO2)cc1 (stereo not given)
inactive: [1] | [2] | [3] | [4] | [5] | [6] | [8] | [16] | [9] | [10] | [18] | [11] | [12] | [13] | [14] | [15]

CN(C)CCc1c[nH]c2cccc(O)c12
inactive: [1] | [2] | [3] | [4] | [5] | [6] | [7] | [8] | [9] | [19] | [10] | [18] | [13] | [15]
active: [14] 53.9 µM

[CH3][Hg][Cl]
inactive: [2] | [7] | [16] | [17] | [13]
active: [1] 12.3 µM | [3] 10.9 µM | [4] 4.89 µM | [5] 6.9 µM | [8] 15.5 µM | [9] 21.6 µM | [20] 19.3 µM | [10] 27.2 µM | [11] 4.84 µM | [12] 68.4 µM | [14] 34.3 µM

Nc1c(Oc2ccccc2)cc(O)c2c1C(=O)c1ccccc1C2=O
inactive: [1] | [2] | [3] | [6] | [7] | [8] | [17] | [18] | [11] | [14]
active: [4] 21.3 µM | [5] 10.7 µM

ClC1=C(Cl)[C@]2(Cl)[C@@H]3[C@@H](Cl)[C@H](Cl)C[C@@H]3[C@@]1(Cl)C2(Cl)Cl
inactive: [1] | [2] | [3] | [4] | [5] | [8] | [16] | [9] | [20] | [17] | [10] | [18] | [11] | [12] | [13] | [14] | [15]

CC(=O)[O-].CC(=O)[O-].[Hg+2]
inactive: [13]
active: [1] 1.74 µM | [2] 43.6 µM | [3] 2.45 µM | [5] 2.19 µM | [6] 24.5 µM | [7] 30.9 µM | [8] 3.09 µM | [16] 17.2 µM | [9] 7.7 µM | [10] 19.3 µM | [18] 61.1 µM | [11] 2.17 µM | [12] 4.33 µM | [14] 0.686 µM

Cc1cc(SCc2sc(-c3ccc(C(F)(F)F)c(F)c3)nc2C)ccc1OCC(=O)O
inactive: [1] | [2] | [3] | [5] | [6] | [7] | [8] | [16] | [9] | [17] | [18] | [13]
active: [11] 43.3 µM | [12] 30.6 µM

Oc1ccc(C2(c3ccc(O)cc3)c3ccccc3-c3ccccc32)cc1
active: [1] 61.6 µM | [3] 49 µM | [17] 1.72 µM | [11] 54.5 µM | [12] 27.3 µM | [14] 27.3 µM
inactive: [2] | [6] | [8] | [9] | [10] | [18] | [13]

COc1ccc(OC)c(C=O)c1
inactive: [1] | [2] | [3] | [6] | [7] | [8] | [16] | [9] | [17] | [10] | [18] | [11] | [12] | [13] | [14] | [15]

CCOc1cc(C(C)(C)C)ccc1C1COC(c2c(F)cccc2F)=N1 (stereo not given)
active: [14] 2.95 µM
inactive: [1] | [2] | [3] | [5] | [6] | [8] | [16] | [9] | [10] | [11] | [12] | [13]

O=S(=O)(c1ccc(Cl)cc1)c1ccc(Cl)cc1
inactive: [1] | [2] | [3] | [6] | [7] | [8] | [16] | [9] | [19] | [18] | [11] | [12] | [15]

CC(C)CCCCCCCOP(=O)(Oc1ccccc1)Oc1ccccc1
inactive: [1] | [2] | [3] | [6] | [7] | [8] | [16] | [9] | [17] | [10] | [18] | [11] | [12] | [13]
